Source: PubChem BioAssay (National Center for Advancing Translational Sciences (NCATS))
HP1b chromo inh – inhibitors of HP1-beta chromodomain binding to methylated histone tails | 390,000 tested, 0.56% active | Potency, µM (titrated, usually from 114 µM), for inactives: at the highest dose activity change, negative = inhibition, usual class: inhibitors | P83916 | AlphaScreen HP1-beta / biotin-H3K9me3 peptide binding; note: nearly all actives have a fitted effect of over 70% in size
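HP1-beta protein (50 nM final) preincubated 30 min at room temperature with biotinylated H3(1-18)K9me3 peptide (50 nM) in PBS pH 7.4, 0.01% Tween-20, then compound added for 30 min. AlphaScreen streptavidin donor/nickel chelate acceptor beads (10 ug/mL final), 30 min dark, luminescence read.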
G9a block – inhibitors of human histone lysine methyltransferase G9a. Q96KQ7. Potency, µM (doses to about 102 µM), without a hit: top-dose activity, negative = inhibition, actives largely listed as inhibitors. 350,000 tested, 8.8% active. G9a H3K9 monomethylation, AlphaScreen, 2 h; note: % is set by controls: 0 for no effect and ±100 for the full control effect; nearly all actives have a fitted effect of over 75% in size
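Readings reflect AlphaScreen signal from monomethyl-H3K9 antibody detection. HMT at 20 nM; substrate b-H3K9 500 nM; cofactor SAM 20 uM; 2 h RT reaction; compounds tested as titrations in qHTS with 15 min preincubation.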
BAZ2B inh – inhibitors of human BAZ2B bromodomain; Q9UIF8; AlphaScreen BAZ2B-H3K14Ac peptide displacement; Potency, µM (doses to about 114 µM), inactives show top-dose activity change, negative = inhibition, usual class: inhibitors; 360,000 tested, 4.4% active; AID 504333; note: % is set by controls: 0 for no effect and ±100 for the full control effect; nearly all actives have a fitted effect of over 60% in size
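Compounds, titrated to a top concentration of 110 uM, were incubated 30 min at room temperature with preformed BAZ2B/acetyl-K14 H3 peptide complex (50 nM each). Proximity signal was measured by AlphaScreen after 20 min with beads.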
L3MBTL1 block – inhibitors of human L3MBTL1 | Potency, µM (top dose mostly 57.1 µM), for inactives: at the highest dose activity, negative = inhibition, actives largely listed as inhibitors | Q9Y468 | AlphaScreen L3MBTL1–H3K9me1 peptide binding | 230,000 tested, 0.66% active | AID 485360; note: % is set by controls: 0 for no effect and ±100 for the full control effect; nearly all actives have a fitted effect of over 60% in size
Target sequence (Q9Y468 whole entry, looked up): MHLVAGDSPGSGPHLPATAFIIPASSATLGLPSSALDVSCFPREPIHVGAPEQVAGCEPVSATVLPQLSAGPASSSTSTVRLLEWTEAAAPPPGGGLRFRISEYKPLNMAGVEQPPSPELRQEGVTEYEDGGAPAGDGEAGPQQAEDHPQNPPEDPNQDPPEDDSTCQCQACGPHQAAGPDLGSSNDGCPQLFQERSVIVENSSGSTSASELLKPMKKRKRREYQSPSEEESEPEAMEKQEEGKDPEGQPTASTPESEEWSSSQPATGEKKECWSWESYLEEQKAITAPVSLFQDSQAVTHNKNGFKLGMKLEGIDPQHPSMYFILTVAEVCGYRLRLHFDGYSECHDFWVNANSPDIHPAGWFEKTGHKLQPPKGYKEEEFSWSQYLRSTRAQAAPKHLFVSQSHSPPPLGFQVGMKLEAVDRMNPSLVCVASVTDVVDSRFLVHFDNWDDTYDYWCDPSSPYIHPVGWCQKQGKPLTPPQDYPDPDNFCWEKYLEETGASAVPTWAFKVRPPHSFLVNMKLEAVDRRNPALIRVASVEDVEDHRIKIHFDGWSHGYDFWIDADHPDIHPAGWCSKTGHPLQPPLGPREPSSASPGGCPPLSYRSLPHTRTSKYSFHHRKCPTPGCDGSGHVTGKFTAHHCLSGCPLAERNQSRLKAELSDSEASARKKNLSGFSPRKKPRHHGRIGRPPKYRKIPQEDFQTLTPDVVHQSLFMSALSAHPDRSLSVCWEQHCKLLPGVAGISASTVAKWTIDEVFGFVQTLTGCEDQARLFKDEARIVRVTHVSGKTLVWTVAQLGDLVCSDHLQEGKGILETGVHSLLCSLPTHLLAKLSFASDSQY
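AlphaScreen assay: L3MBTL1 (50 nM final) was preincubated 30 min at room temperature with biotinylated H3(1-15)K9me1 peptide (75 nM final), then 30 min with library compounds; streptavidin donor and nickel chelate acceptor beads (10 ug/mL final) added, 30 min dark.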
JMJD2A Tudor – blocks the human JMJD2A Tudor domain; AID 504339; 390,000 tested, 4.4% active; O75164; AlphaScreen JMJD2A-Tudor / H3K4me3 peptide binding; Potency, µM (series often up to 114 µM), inactives show at the highest dose activity change, negative = inhibition, actives largely listed as inhibitors; note: % is set by controls: 0 for no effect and ±100 for the full control effect; nearly all actives have a fitted effect of over 50% in size
Sfp inh – Sfp phosphopantetheinyl transferase inhibition. Biochemical Sfp PPTase activity, qHTS. Potency, µM, inactives show largest response in the series, negative = inhibition, usual class: inhibitors. 310,000 tested, 3.5% active. AID 1490;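 note: the enzyme is Sfp with the accession as filed and its product quenches rhodamine fluorescence; 0% = enzyme reaction without inhibitor and -100% = no enzyme wells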
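Reaction rates are the 30-min fluorescence difference (ex 525, em 598 nm) in wells containing 15 nM Sfp, 5 uM rhodamine-CoA and 12.5 uM BHQ-2-YbbR at pH 7.6 with 10 mM MgCl2.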
* = called active by the depositor; u = inconclusive; x = not tested or not shown; ! = not confirmed by another sample; [ ] = another dose, or the depositor's remark. The list is not random: actives were taken first. Their share in the collection is about 12%. Calls come from the whole dose curve; as a rule, active = well fitted curve in the direction sought with a large enough effect; inconclusive = small, poorly fitted or top-dose-only effect, or another doubt; inactive = no such curve, though single readings can be large; an effect the other way counts as inactive or inconclusive. Potency is the fitted concentration of half-maximal effect.

SMILES	HP1b chromo inh	G9a block	BAZ2B inh	L3MBTL1 block	JMJD2A Tudor	Sfp inh
CC(NC(=O)CCn1c(=S)[nH]c2ccsc2c1=O)c1ccccc1 (centres undefined)	20%	28µM*	3%	x	-25%	11%
Cc1cccc(C)c1NC(=O)CN1CCCCCC1	x	-38%[12.7 µM]	x	x	x	14%
Cc1ccc(N=Nc2c(N)nn3c(N)c(C#N)c(C)nc23)cc1	66%	-39%	-39%	1%	56µM*	-5%
Cn1c(=O)c2sccc2n(Cc2cccc(Br)c2)c1=O	38%	x	11%	3%	-1%	-3%
CCSCc1nc2ccccn2c1Br	40%	13µM*	u	2%	-12%	-4%
O=C(Cc1cccc2ccccc12)Nc1nnc(-c2cccc([N+](=O)[O-])c2)s1	26%	u	-10%	1%	-14%	u
Cc1cccc(NC(=S)NCCc2ccccn2)c1	16%	-12%[59 µM]	-36%	-21%	2%	-23%
CC(=O)OCC(=O)[C@@]1(O)[C@H](C)C[C@@H]2[C@H]3CCC4=CC(=O)C=C[C@]4(C)[C@]3(F)[C@@H](O)C[C@@]21C	x	11%[21.5 µM]	x	x	x	6%
CCN(CC)CCc1nc(-c2ccccc2)no1	13%	13µM*!	-4%	-3%	40µM*	8%
CCn1c(=O)cc(SCC(=O)NCCc2cccc(C)c2)c2ccccc21	18%	-35%[59 µM]	-15%	x	-10%	x
CCOC(=O)CSc1nnc(CSc2nc(N)c3c(C)c(C)sc3n2)n1-c1ccccc1	14%	45µM*	6%	1%	-28%	3%
CC(=O)OCC(=O)[C@]1(O)C(OC(C)=O)CC2C3CCC4=CC(=O)C=C[C@@]4(C)[C@]3(F)C(O)C[C@]21C (some centres undefined)	x	-11%[2.33 µM]	x	x	x	-1%
COc1cccc(C(=O)Nc2ccc3c(c2)C(=O)c2ccccc2C3=O)c1	-12%	-14%[59 µM]	-36%	1%	18µM*	-8%
CCCC(=O)Nc1nc2c(ncn2[C@@H]2O[C@H]3COP(=O)(O)O[C@@H]3[C@@H]2OC(=O)CCC)c(=O)[nH]1	x	25%[59 µM]	x	x	x	6%
C#CCOCCOCCOCCNc1nc(N2CCN(C(=O)[C@H](Cc3ccc(O)cc3)n3cc([C@@H](N)C(C)CC)nn3)CC2)nc(N2CCN(C(=O)[C@H](Cc3cc4ccccc4[nH]3)n3cc([C@@H](N)C(C)CC)nn3)CC2)n1 (some centres undefined)	-30%	-112%[59 µM]	28µM*	u	45µM*	-29%
COC(=O)C1=C(C(=O)OC)[C@@H]2N(Cc3ccccc3)c3ccccc3[C@@]23C[C@@H](C(=O)OC)N(S(=O)(=O)c2ccc(Br)cc2)C3=N1	x	x	x	x	x	0%
Cc1ccc(CCC(=O)Nc2nccs2)o1	-6%	-38%[59 µM]	u	u	-31%	79µM*
Cc1cc2oc(C(=O)N(Cc3ccc(N(C)C)cc3)Cc3ccco3)c(C)c2cc1Cl	u	13µM*	13µM*	x	13µM*	x
Cc1ccc(Nc2nnc(-c3ccccc3N)o2)cc1C	35%	x	-11%	x	1%	14%
N#CCCn1cc(C(=O)O)c(-c2cccs2)n1	34%	-7%	-2%	-2%	-1%	2%
CN(C)c1ccc(CNc2nc(-c3ccccc3)nn2S(C)(=O)=O)cc1	u	28µM*	35µM*	-24%	56µM*	7%
COc1ccc(S(=O)(=O)Nc2ccc(O)c3ccccc23)cc1	u	u	40µM*	28µM*	32µM*	-4%
COc1ccccc1NS(=O)(=O)c1cccc(C(=O)NCC(c2cccs2)N(C)C)c1 (centres undefined)	29%	x	x	x	-18%	x
CCC1CCCCN1C(=O)CSc1nc2ncccc2[nH]1 (centres undefined)	u	x	-27%	x	50µM*	-7%
CCOC(=O)N1CCN(Cc2nc3cc(NC(=O)C(C)C)ccc3n2C(C)C)CC1	34%	1%[59 µM]	-3%	x	-19%	x
SMILES	HP1b chromo inh	G9a block	BAZ2B inh	L3MBTL1 block	JMJD2A Tudor	Sfp inh
COc1cc2nc(=S)n3[nH]c(COc4ccccc4C)nc3c2cc1OC	21%	-5%[59 µM]	6%	8%	-37%	3%
CCOC(=O)C1Nc2ccc(C(F)(F)F)cc2C2c3ccccc3CC12 (centres undefined)	47%	x	x	x	-7%	x
CN(C)c1cccc2c1c(NS(=O)(=O)c1cn(C)cn1)nn2C	51%	8.9µM*	-19%	x	0%	32µM*
N#Cc1c(C(F)(F)F)cc(-c2ccc(Cl)c(Cl)c2)nc1SCCN1CCOCC1	33%	56µM*	-6%	4%	-6%	17%
COCCNc1oc(Cc2cccc3ccccc23)nc1C#N	-13%	79µM*	u	-15%	-27%	21%
O=C(NC(=S)Nc1ccc(N2CCOCC2)cc1)c1ccc(Cl)cc1	-12%	u	0%	-4%	-11%	-12%
O=C(O)C/C(=C\c1cccc(NC(=O)c2ccccc2Cl)c1)c1nc2ccccc2s1	-1%	36%[12.7 µM]	79µM*	x	35µM*	14%
CCN1C(C(=O)c2ccccc2)=C(OC(=O)COc2ccc(OC)cc2)c2ccccc2S1(=O)=O	3%	11µM*	u	x	u	x
CCN(CC)c1ccc(C(=C2C=CC(=[N+](CC)CC)C=C2)c2ccc(S(=O)(=O)O)cc2S(=O)(=O)[O-])cc1	22µM*	x	x	x	u	x
Cc1sc(N)nc1-c1ccccc1	-6%	-50%	-13%	0%	-31%	-3%
CCN=c1scc(C)n1/N=C/c1cc(Br)c(O)c(Br)c1	u	10µM*	45µM*	-4%	u	u
COc1ccc(C(=O)Nc2nnc(CC(=O)N/N=C/c3ccc(O)cc3O)s2)cc1	x	-2%	-5%	x	x	-1%
CCOc1cccc(=O)c2c(C)n(CC(=O)c3ccccc3)c(C)c12	79µM*	u	-28%	u	-27%	-24%
Cn1c(CNC(=O)c2ccc3c(c2)OCO3)nnc1SCC(=O)Nc1ccccc1F	39%	14%	-14%	x	-3%	16%
N#C/C(=N\Nc1ccc(Cl)cc1)C(=N)N1CCCCC1	-5%	1%	u	-28%	u	9%
CCOc1ccc(NC(=O)COc2ccc(S(=O)(=O)N3CCOCC3)cc2)cc1	15%	x	x	5%	-8%	x
O=C(Nc1nc2n(n1)C(c1ccc(F)cc1)C=C(c1ccc(Cl)cc1)N2)c1ccco1 (centres undefined)	19%	u	-4%	x	-16%	x
Fc1ccccc1-c1cc2ncccc2cn1	46%	-4%[0.501 µM]	56µM*	8%	u	x
CC(=O)c1ccc(N2CCN(C(=O)Cn3ncc4c3-c3ccccc3OC4)CC2)cc1	2%	-8%[59 µM]	-17%	x	-25%	x
